Screening data as filed in PubChem BioAssay.
IL-1B inflam inh = qHTS for Inhibitors of Inflammasome Signaling: IL-1-beta AlphaLISA Primary Screen | AID 743279, 2014 | activity change, % at 57.5 µM | THP-1 LPS/ATP IL-1B secretion, AlphaLISA, 16 h; hits give low values | hit rate 4.7% among 360,000; in the data active means activity change below about -50%; inconclusive means mostly about -30% to -49%
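Secreted IL-1B measured by AlphaLISA bead assay after 16 h compound exposure of THP-1 cells; compounds (final up to 57.5 uM) added 1 h before LPS (250 ng/mL) and ATP (1.25 mM) stimulation; lower signal means less secretion.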
DT40 TDP1 CPT = qHTS for Inhibitors of human tyrosyl-DNA phosphodiesterase 1 (TDP1): qHTS in cells in presence of CPT; chicken DT40 Tdp1-/-;hTDP1 cells + 20 nM CPT, ATP luminescence, 48 h; Potency, µM (series often up to 46.2 µM), usual class: inhibitors; hit rate 12% among 420,000; AID 686979, 2013; further: nearly all actives have a fitted effect of over 55% in size
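Cell growth measured by CellTiter-Glo luminescence after a minimum 48 h, 37 C compound exposure with 20 nM CPT in Tdp1-knockout DT40 cells stably expressing hTDP1, seeded 400/well; qHTS titration format.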
TGFb inhibitor = qHTS for Inhibitors of TGF-b | HepG2 CAGA-GFP TGF-b/SMAD3 reporter, GFP fluorescence, 18 h; TGF-beta stimulated, 500 pg/mL final | Potency, µM (doses to about 46.1 µM), most hits filed as inhibitors | hit rate 1.2% among 410,000 | AID 588855, 2011; further: nearly all actives have a fitted effect of over 65% in size
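HEPG2 CAGA-GFP reporter cells (1000/well, DMEM with 1% FBS) received compounds, then recombinant TGF-beta at 500 pg/mL final for 18 hours at 37 degrees C. Per-cell GFP summed per well was normalised to unstimulated and stimulated DMSO controls before curve fitting.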
TDP1 block = qHTS Assay for Inhibitors of Tyrosyl-DNA Phosphodiesterase (TDP1); recombinant TDP1, AlphaScreen DNA substrate cleavage; Tyrosyl-DNA phosphodiesterase 1 (Homo sapiens), Q9NUW8; hit rate 0.28% among 350,000; Potency, µM (titrated, usually from 130 µM), most hits filed as inhibitors; further: nearly all actives have a fitted effect of over 40% in size
Target sequence (Q9NUW8 whole entry, looked up): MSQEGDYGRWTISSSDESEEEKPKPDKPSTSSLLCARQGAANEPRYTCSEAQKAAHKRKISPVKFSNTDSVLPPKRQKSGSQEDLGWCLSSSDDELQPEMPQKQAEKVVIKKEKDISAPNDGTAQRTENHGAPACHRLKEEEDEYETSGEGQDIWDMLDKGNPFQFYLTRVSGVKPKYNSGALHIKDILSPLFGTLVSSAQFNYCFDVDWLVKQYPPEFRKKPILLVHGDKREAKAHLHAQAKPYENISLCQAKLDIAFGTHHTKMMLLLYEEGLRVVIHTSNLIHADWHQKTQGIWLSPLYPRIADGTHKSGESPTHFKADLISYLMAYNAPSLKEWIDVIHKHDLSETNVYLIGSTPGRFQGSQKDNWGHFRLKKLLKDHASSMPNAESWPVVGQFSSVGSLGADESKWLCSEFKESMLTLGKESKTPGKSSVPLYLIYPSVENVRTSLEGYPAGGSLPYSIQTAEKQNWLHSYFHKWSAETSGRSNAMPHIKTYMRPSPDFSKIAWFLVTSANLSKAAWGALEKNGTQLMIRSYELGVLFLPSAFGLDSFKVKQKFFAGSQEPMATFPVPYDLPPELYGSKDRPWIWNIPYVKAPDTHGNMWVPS
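Tdp1 1 nM final; 15 min RT w/ cpd; substrate 15 nM, 5 min; beads 10 ug/ml, 10 min; AlphaScreen read. Neg ctrl: no enzyme.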
TDP1 cell noCPT = qHTS for Inhibitors of human tyrosyl-DNA phosphodiesterase 1 (TDP1): qHTS in cells in absence of CPT. DT40 Tdp1-/- hTDP1 cells, no CPT, ATP luminescence, 48 h. Potency, µM (doses to about 46.2 µM), most hits filed as inhibitors. hit rate 15% among 420,000; further: nearly all actives have a fitted effect of over 55% in size
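DT40 Tdp1-/-;hTDP1 cells, no CPT (DMSO vehicle only), 400 cells/well; compounds pin-transferred; ≥48 hr, 37 °C; CellTiter-Glo 30 min RT dark, luminescence read.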
HepG2 tox = qHTS for Inhibitors of TGF-b: Cytotox Counterscreen. hit rate 0.76% among 410,000. Potency, µM (top dose mostly 46.1 µM), usual class: cytotoxic. HepG2 CAGA-GFP viability, ATP luminescence, 18 h
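CellTiter-Glo luminescence gave cytotoxicity after 18 hours at 37 degrees C. The cells were HepG2 CAGA-GFP in 1% FBS DMEM, stimulated with 500 pg/mL TGF-beta after compound addition. %Activity was normalised to no-cell wells (complete cell-killing) and DMSO (no toxicity), and curves were fitted and classified.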
Hits are given with their value; – = inactive; ? = inconclusive; · = not tested or not shown; [ ] = dose if it differs, or a comment. Rows were chosen to be rich in hits. Some 19% of all compounds tested hit in one or more screens of this group. Unless noted, the call rests on the fitted dose curve; in most records, active means well fitted curve in the direction sought with a large enough effect; inconclusive means small, poorly fitted or top-dose-only effect, or another doubt; inactive means no such curve, though single readings can be large; an effect the other way counts as inactive or inconclusive.

SMILES | IL-1B inflam inh | DT40 TDP1 CPT | TGFb inhibitor | TDP1 block | TDP1 cell noCPT | HepG2 tox
Cc1oc(-c2ccccc2)nc1Cn1cccc1C1=NC(c2ccccc2)CO1 (configuration not stated) | – | ? | ? | – | 23µM | –
COc1cccc(NC(=O)Cn2c(=O)n(Cc3ccc(F)cc3)c(=O)c3sc4ccccc4c32)c1 | · | ? | – | – | – | –
COc1ccc(NC(=O)N(Cc2nnc3n2CCCCC3)c2ccc(OC)c(Cl)c2)cc1 | · | – | – | – | – | –
O=C(c1cc2nc(-c3cccs3)cc(C(F)(F)F)n2n1)N1CCCc2ccccc21 | – | 18µM | – | – | ? | –
CCCOC(=O)Cn1cnc2scc(-c3ccc(OC)cc3)c2c1=O | – | – | – | · | – | –
Cc1ccccc1NC(=O)C1CCN(C(=O)c2ccc(F)cc2)CC1 | · | – | – | · | – | –
CCCCOCc1cc(CN2CCN(c3cccc(Cl)c3)CC2)c(O)c2ncccc12 | · | 16.4µM | · | – | 3.26µM | –
Cc1ccc2sc(N3CCN(C(=O)CCS(=O)(=O)c4ccc(Cl)cc4)CC3)nc2c1C | · | 4.11µM | – | – | 2.31µM | –
C[C@@H]1CN([C@H](C)CO)S(=O)(=O)c2ccc(C#Cc3ccccc3F)cc2O[C@H]1CN(C)C(=O)c1ccc2c(c1)OCO2 | -74 | 18µM | ? | · | 6.5µM | –
Cc1ccccc1OCC(=O)OCc1cc(=O)n2nc(C3CCCCC3)sc2n1 | · | – | – | – | – | –
COc1ccc(OC)c(N(CC(=O)NC2CCCC2)S(=O)(=O)c2ccc(OC)c(OC)c2)c1 | – | 15µM | – | – | 15µM | –
Cc1cc(C(=O)N2CCCC(N3CCN(c4cccc(C(F)(F)F)c4)CC3)C2)no1 (configuration not stated) | – | ? | – | – | 16µM | –
CCC(C)NC(=O)Cn1ncc2c(C)n(Cc3ccc(F)cc3)c(C)c2c1=O (configuration not stated) | · | 23µM | – | – | ? | –
O=C(Nc1nc(-c2ccc(Br)cc2)cs1)c1cccnc1 | – | – | – | – | – | –
O=C(O)CSC(C(=O)Nc1ccc(Br)cc1)c1ccccc1 (configuration not stated) | – | – | – | – | – | –
CCOc1ccccc1N=C1SCC(C)N1C(=O)C1CCN(c2ncnc3sc(C)c(C)c23)CC1 (configuration not stated) | – | 20.6µM | ? | · | 14.6µM | –
CCOc1cccc(C2C=C(c3ccc4c(c3)OCO4)NC(c3ccccc3Cl)N2)c1O (configuration not stated) | · | ? | ? | – | 11.2µM | –
FC(F)(F)Oc1ccccc1C(c1nnnn1C1CCCC1)N1CCN(C/C=C/c2ccccc2)CC1 (configuration not stated) | – | ? | ? | · | 16.4µM | –
O=C(N/N=C/c1ccc(O)c(O)c1O)/C(=C/c1ccc([N+](=O)[O-])cc1)NC(=O)c1ccccc1 | – | 4.6µM | – | – | 5.8µM | –
CC(C)CC(NC(N)=O)C(=O)OCC(=O)Nc1ccc(OC(F)F)cc1 (configuration not stated) | – | 23µM | – | – | ? | –
O=c1[nH][nH]c(-c2ccccc2O)c1C(C[N+](=O)[O-])c1ccccc1 (configuration not stated) | – | 4.6µM | – | – | 5.2µM | –
Fc1ccc(-c2nn(-c3ccc(Cl)cc3)c3c2cnc2ccc(F)cc23)cc1 | · | – | – | – | – | –
Fc1ccccc1/C=C/c1ccc2ccccc2n1 | – | ? | – | – | ? | –
O=c1c(-c2ccc(Cl)cc2)nc2cnc(N3CCNCC3)nc2n1CCc1ccccc1 | · | 11.6µM | · | · | 18.4µM | ·
Cc1cc2cc(CN(CC3CCCO3)C(=S)NCc3ccco3)c(=O)[nH]c2cc1C (configuration not stated) | -75 | ? | ? | – | 16µM | –
SMILES | IL-1B inflam inh | DT40 TDP1 CPT | TGFb inhibitor | TDP1 block | TDP1 cell noCPT | HepG2 tox
O=C(NCc1cccc(C(F)(F)F)c1)c1ccc2sc(C3=C[C@@H](O)[C@@H](O)[C@@H](CO)O3)nc2c1 | – | 12µM | – | · | 12µM | –
OC(c1ccccc1)c1nc2ccccc2n1Cc1c(F)cccc1Cl (configuration not stated) | · | ? | ? | – | ? | –
CCOc1ccc(NC(=O)Cn2cc(C(=O)CC)c3ccccc32)cc1 | – | 13µM | – | · | 26µM | –
CC(=O)Nc1ccc(NC(=O)C2Cc3c(-c4ccc(Cl)cc4)ccnc3O2)cc1 (configuration not stated) | – | – | – | · | – | –
CCOC(=O)[C@]12CCC=C1N(Cc1cccc3ccccc13)C(=O)[C@H](CC(=O)NCCCCc1ccccc1)C2 | -70 | 23µM | · | · | 16µM | ·
Cc1cccc(NS(=O)(=O)c2ccc(C(=O)N3CCC3)cc2)c1C | – | – | – | · | ? | –
COc1ccc(CCn2c3c(c(=O)[nH]c2=S)CN(Cc2ccccc2)CN3)cc1OC | · | ? | · | – | – | ·
CCOC(=O)[C@@H]1[C@H]2COc3cc(OC)ccc3[C@@H]2N2C(=O)N(c3ccc(C(F)(F)F)cc3)C(=O)[C@]12C | – | 23µM | – | · | 21µM | –
COc1ccc(C(=O)Nc2nc3n(n2)C(c2ccc(F)cc2)C=C(c2ccc(Cl)cc2)N3)cc1 (configuration not stated) | · | 15µM | – | – | 7.3µM | –
CC(C)CCn1c(O)c(N=NC(=O)Cn2ccc(C(F)(F)F)n2)c2ccccc21 | – | 21µM | – | – | 23µM | –
Cc1ccc(Cn2c(CCNc3nc(-c4ccc(C)cc4)cs3)nc3cc(C(=O)NCCCO)ccc32)cc1 | – | 21µM | – | · | 15µM | –
COCCNc1nc(NCCCN2CCCC2=O)c2sc(-c3ccccc3)cc2n1 | – | ? | – | · | ? | –
Cn1c(CC(=O)NNC(=O)c2ccc(F)cc2Cl)nc2ccccc21 | – | 16µM | – | – | ? | –
COc1ccc(CC(=O)Nc2ccc(C)c(S(=O)(=O)N3CCCCCC3)c2)cc1 | ? | ? | ? | – | ? | –
COc1ccc(/C=N/Nc2cc(C)nc(NS(=O)(=O)c3ccc(C)cc3)n2)cc1 | – | ? | 12.6µM | – | ? | –
O=C1CCc2cc(S(=O)(=O)Nc3ccc(Cl)c(Cl)c3)c(F)cc2N1 | · | · | · | – | · | ·
O=C1c2cccc(NCCNCCO)c2C(=O)c2cccc(NCCNCCO)c21 | -117.2 | 0.366µM | ? | · | 0.731µM | –
O=C(CN1CCN(Cc2ccc(F)cc2Cl)C1=O)NCCCN1CCOCC1 | – | – | ? | – | – | –
CC1=NN(C(=O)c2csc(C)c2C)C(O)(C(F)(F)F)C1 (configuration not stated) | – | 0.65µM | – | – | 0.92µM | –
CC(C)CCCC(C)CCCC(C)CCCCC(C)CCCC(C)CCCC(C)C (configuration not stated) | · | – | · | – | – | ·
Cc1c(C(=O)NCc2ccccc2Cl)sc2ncnc(NCC3CCCO3)c12 (configuration not stated) | · | –[9.04 µM] | · | · | – | ·
